cytoskel mod: modifiers of cytoskeleton assembly. HUVEC TNFa F-actin phalloidin imaging, high content. inhibition, % at 2 µM. 91,000 compounds, 0.18% hits. AID 836;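 active = inhibition above the batch mean plus 3 SD and confirmed as a hit by visual image inspection, cut at about 30% in these data, passing the limit was not always enough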
E-sel TNF inh: blocks E-selectin expression induced by TNF alpha; HUVEC TNFa-induced E-selectin immunofluorescence, high content; 120,000 compounds, 0.71% hits; AID 1246; inhibition, % at 2 µM;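 active = inhibition above the batch mean plus 3 SD, and confirmed as a hit on visual image review, cut at about 43% in these data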
CYP2C9 inhib: inhibitors of human CYP2C9 | 96,000 compounds, 20% hits | AID 777 | CYP2C9 Supersomes, luciferin-H conversion, luminescence | inhibition, % at 5 µM;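 active = blocking of liver enzyme CYP2C9 beyond about 50% at 5 µM, limit read from the data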
CYP2C19 act: cytochrome P450 2C19 (human) activation. 96,000 tested, under 10 active. recombinant CYP2C19, luciferin-H EGE luminescence; stronger effect = higher value; 0 = fully inhibited enzyme, 1 = untreated enzyme. activation factor at 5 µM. P33261. AID 1025;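 active = activation factor of at least 2 at 5 µM in the primary screen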
Target sequence (P33261 whole entry, looked up): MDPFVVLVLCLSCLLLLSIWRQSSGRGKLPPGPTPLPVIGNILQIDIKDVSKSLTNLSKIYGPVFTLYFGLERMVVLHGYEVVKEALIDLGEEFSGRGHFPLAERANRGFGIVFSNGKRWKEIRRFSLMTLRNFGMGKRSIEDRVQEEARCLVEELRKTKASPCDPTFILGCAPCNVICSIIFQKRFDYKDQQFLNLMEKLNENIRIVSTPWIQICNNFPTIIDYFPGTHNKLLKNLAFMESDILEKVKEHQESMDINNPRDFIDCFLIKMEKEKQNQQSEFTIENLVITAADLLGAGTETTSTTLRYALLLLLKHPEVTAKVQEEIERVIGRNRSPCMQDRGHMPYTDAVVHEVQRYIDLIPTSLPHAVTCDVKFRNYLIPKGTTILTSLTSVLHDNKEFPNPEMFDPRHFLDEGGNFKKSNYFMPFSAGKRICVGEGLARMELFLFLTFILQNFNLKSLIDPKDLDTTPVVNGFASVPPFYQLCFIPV
CYP2C19 inhib: human CYP2C19 inhibition. P33261. CYP2C19 Supersomes, luciferin-H EGE luminescence, 30 min. inhibition, % at 5 µM. 96,000 compounds, 21% hits. AID 778;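 active = CYP2C19 inhibition above a set limit at 5 µM in the primary screen, cut at about 50% in these data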
CYP2C9 activ: increases human cytochrome P450 2C9 activity; P11712; recombinant CYP2C9, luciferin-H conversion, luminescence; stronger effect = higher value; factor 1 = untreated enzyme, 0 = blocked; 96,000 compounds, 1.4% hits; activation factor at 5 µM;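 active = activation factor of 2 or more for CYP2C9 at a 5 µM dose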
Each line names hits and unclear results; the compound was inactive in the other large screens. Shown are actives, neighbours in structure and some others; about 22% of the full set was active somewhere.

CCCC(c1nnnn1Cc1ccc(OC)cc1)N1CCN(c2ccccc2)CC1 (stereo not given)	CYP2C9 inhib 82 (no result: cytoskel mod)
COc1ccc(NC(=O)C(c2ccc(C)cc2)N(C)C(=O)CC2NC(=O)NC2=O)cc1 (stereo not given)	none (no result: cytoskel mod, CYP2C9 inhib, CYP2C19 act, CYP2C19 inhib, CYP2C9 activ)
Cc1cc(NC(=O)C2CCC2)n(-c2ccccn2)n1	CYP2C9 activ 3 (no result: cytoskel mod)
O=C(CSc1ccc(-c2ccco2)nn1)NC1CCCCC1	none (no result: cytoskel mod, CYP2C9 inhib, CYP2C19 act, CYP2C19 inhib, CYP2C9 activ)
Cc1ccc(Cc2cnc(NC(=O)C3CCCO3)s2)cc1 (stereo not given)	none
CCCCc1nc(NCC2CCCO2)c(C#N)c2c1COC(C)(C)C2 (stereo not given)	none (no result: CYP2C9 inhib, CYP2C19 act, CYP2C19 inhib, CYP2C9 activ)
CCOc1ncccc1C(=O)N1CCN(c2cc(Cl)ccc2C)CC1	none (no result: cytoskel mod, CYP2C9 inhib, CYP2C19 act, CYP2C19 inhib, CYP2C9 activ)
COc1ccc(CCNC(=O)c2ccncc2)cc1OC	CYP2C19 inhib 64
CC(C)C(=O)N1CCN(c2ccc([N+](=O)[O-])cc2Cl)CC1	none (no result: cytoskel mod, CYP2C9 inhib, CYP2C19 act, CYP2C19 inhib, CYP2C9 activ)
COc1cc(OC)c(NC(=O)c2ccco2)cc1Cl	E-sel TNF inh 100
Cc1ccc(C)c(N2CCN(C(=O)CN(C)S(=O)(=O)c3cnc[nH]3)CC2)c1	CYP2C9 inhib 99.5, CYP2C19 inhib 92.0 (no result: E-sel TNF inh)
Cc1nnc(NC(=O)c2c(-c3ccccc3)noc2C)s1	none
COc1ccc(CCNC(=O)c2cc(-c3cc(C)ccc3O)n[nH]2)cc1OC	CYP2C9 inhib 80
CCOC(=O)c1c(C=O)c(C)n(Cc2ccc(Cl)cc2)c1C	CYP2C9 inhib 84
CN(CC(=O)N1CCN(c2ccccc2F)CC1)S(=O)(=O)c1cnc[nH]1	CYP2C9 inhib 100.1, CYP2C19 inhib 98.6 (no result: cytoskel mod)
Cc1ccccc1OCCSc1nnc(-c2ccncc2)n1C	CYP2C9 inhib 86, CYP2C19 inhib 97
CCOc1ccc(NC(=O)N2CCN(c3nc4ccccc4s3)CC2)cc1	none
COc1ccc(-c2noc(CCC(=O)N3CCN(Cc4ccccc4)CC3)n2)cc1	CYP2C9 inhib 95, CYP2C19 inhib 94
Cc1ccc([N+](=O)[O-])cc1-c1[nH]c(-c2ccc(O)c(O)c2)nc1-c1ccccc1	CYP2C9 inhib 88, CYP2C19 inhib 52 (no result: cytoskel mod)
COc1ccc(CNC(=O)c2cnc3n(c2=O)CCS3)cc1	none (no result: E-sel TNF inh)
O=C(COc1ccc(Cl)cc1Cl)NC(=S)N1CCCc2ccccc21	CYP2C9 inhib 62, CYP2C19 inhib 60
Cn1ccnc1SCC(=O)Nc1ccc2c(c1)OCO2	none (no result: cytoskel mod, CYP2C9 inhib, CYP2C19 act, CYP2C19 inhib, CYP2C9 activ)
COC(=O)C(C(=O)OC)c1ncc(C(F)(F)F)cc1Cl	none (no result: cytoskel mod, CYP2C9 inhib, CYP2C19 act, CYP2C19 inhib, CYP2C9 activ)
CC(=O)c1ccccc1OCCOCCOc1ccccc1C(C)=O	none (no result: cytoskel mod, CYP2C9 inhib, CYP2C19 act, CYP2C19 inhib, CYP2C9 activ)
CCOc1ccc(C(=O)NC(=S)NCc2cccnc2)cc1	none (no result: cytoskel mod, CYP2C9 inhib, CYP2C19 act, CYP2C19 inhib, CYP2C9 activ)
Nn1c(SCC(=O)Nc2ccccc2F)nc2ccccc2c1=O	none
CCC(Oc1cc(Cl)ccc1Cl)C(=O)NN1C(=O)C2C3CCC(C3=C(C)C)C2C1=O (stereo not given)	none
COc1ccc(CC(=O)Nc2nc(C)cs2)cc1OC	CYP2C19 inhib 60
COc1nnc(-c2ccc(N3CCCCC3)c(NC(C)=O)c2)c2ccccc12	CYP2C9 inhib 66, CYP2C19 inhib 54 (no result: cytoskel mod)
CCOc1ccccc1-c1nnc(SCC(=O)NC2CC3CCC2C3)n1CC (stereo not given)	CYP2C19 inhib 77
Cc1cc(C)cc(-n2c3nc4ccccc4nc3c3c(=O)n(Cc4ccco4)cnc32)c1	none
C=C(C)C1CC=C(CN2CC(C)OC(C)C2)CC1 (stereo not given)	none
COc1cc2nc(=S)n(CCCN3CCOCC3)c(N)c2cc1OC	none (no result: cytoskel mod, CYP2C9 inhib, CYP2C19 act, CYP2C19 inhib, CYP2C9 activ)
Cc1ccccc1S(=O)(=O)Oc1ccccc1C(=O)Oc1ccccc1	CYP2C9 inhib 50
CCCCn1nnnc1NCc1ccc(N(CC)CC)cc1	CYP2C19 inhib 74.3
N#Cc1ccc(N2CCN(C(=O)c3cccc(F)c3)CC2)c(F)c1	CYP2C19 inhib 91.7 (no result: cytoskel mod)
COc1ccccc1/C=C(/C(=O)OCC(=O)Nc1ccc(N(C)C)cc1)c1ccccc1	none (no result: cytoskel mod, CYP2C9 inhib, CYP2C19 act, CYP2C19 inhib, CYP2C9 activ)
O=C(OCC(=O)c1cccs1)c1ccc(NC(=O)c2ccco2)cc1	none (no result: cytoskel mod)
CS(=O)(=O)c1ccc2nc(NC3(C(F)(F)F)N=C4SCCN4C3=O)sc2c1 (stereo not given)	CYP2C9 inhib 92
CCN(CC)CCCC(C)NC1=NCCCCC1 (stereo not given)	none
CCc1cc2cc(C(=O)N3CCN(c4ccccc4)CC3)sc2s1	CYP2C9 inhib 63 (no result: cytoskel mod)
CC(C)(C)NC(=O)C(c1ccncc1)N(C(=O)Cn1nnc(-c2cccs2)n1)C1CCCCC1 (stereo not given)	CYP2C9 inhib 76, CYP2C19 inhib 69
O=C(NCc1ccco1)c1ccc(Cn2c(=O)c3ccccc3n(Cc3cccc(Cl)c3)c2=O)cc1	none
Cc1noc(C)c1S(=O)(=O)N1CCN(Cc2ccc3c(c2)OCO3)CC1	none (no result: E-sel TNF inh)
O=C(NCCCN1CCN(c2cccc(Cl)c2)CC1)c1ccc(N2CCCC2=O)cc1	CYP2C9 inhib 66
O=C(CN1CCN(C(c2ccccc2)c2ccccc2)CC1)Nc1ccc(N2CCOCC2)cc1	none (no result: cytoskel mod, CYP2C9 inhib, CYP2C19 act, CYP2C19 inhib, CYP2C9 activ)
NC(=O)c1ccc(-n2nnnc2SCc2ccc(F)cc2)cc1	CYP2C19 inhib 75 (no result: E-sel TNF inh)
O=C(O)c1ccc(COc2c(F)c(F)cc(F)c2F)cc1	none
COC(=O)C1=C(N)n2c(s/c(=C\c3cccnc3)c2=O)=C(C(=O)OC)C1c1cccnc1 (stereo not given)	CYP2C19 inhib 70
Cc1ccc(C)c(NC(=O)C2CC3c4ccccc4C2c2ccccc23)c1 (stereo not given)	none
CNc1oc(-c2ccccc2)nc1C#N	none (no result: cytoskel mod)
CSc1ccc(C#N)cc1NC(=O)c1ccc(Cl)nc1	none (no result: cytoskel mod, CYP2C9 inhib, CYP2C19 act, CYP2C19 inhib, CYP2C9 activ)
CCN(CCCNC(=O)c1c(C)cc(=O)oc1C)c1cccc(C)c1	CYP2C9 inhib 72, CYP2C19 inhib 92 (no result: E-sel TNF inh)
CCc1cccc(CC)c1NC(=S)NCc1ccc2c(c1)OCO2	none (no result: cytoskel mod, CYP2C9 inhib, CYP2C19 act, CYP2C19 inhib, CYP2C9 activ)
O=C(CSc1nccn1-c1ccccc1)Nc1ccc2c(c1)OCO2	CYP2C9 inhib 74, CYP2C19 inhib 87
Cc1ccccc1OCCNc1ccc(C(F)(F)F)cc1[N+](=O)[O-]	CYP2C19 inhib 75
O=C(COc1ccccc1)Nc1nn[nH]n1	none
Cc1ccc(NC(=O)NC2CCN(S(=O)(=O)c3ccc(F)cc3)CC2)cc1	none (no result: CYP2C9 inhib, CYP2C19 act, CYP2C19 inhib, CYP2C9 activ)
CS(=O)(=O)c1nc2ccccc2n1Cc1ccccc1	none (no result: E-sel TNF inh)
COC(=O)c1nnn(-c2nonc2N)c1CSc1nc2ccccc2s1	CYP2C19 inhib 52
CCc1ccc(C2CC(=O)N3CN(c4ccccc4)CSC3=C2C#N)cc1 (stereo not given)	CYP2C9 inhib 53
O=C(Cc1ccccc1)Nc1cc(C(=O)c2ccccc2)ccc1N1CCOCC1	CYP2C9 inhib 90, CYP2C19 inhib 69
COc1ccccc1NS(=O)(=O)c1cccc(NC(=O)c2nc3nc(C)cc(C)n3n2)c1	none
Cc1cc(OCC(=O)Nc2ccc(OCc3ccccc3)cc2)nc(C(C)C)n1	none (no result: E-sel TNF inh)
